The values below come from ChEMBL document CHEMBL1201862, “PubChem BioAssay data set” (2004).

Molecules are shown by their SMILES.

The experiment in a line: M. tuberculosis growth inhibition, dose response, 7H9 media, purified and synthesized compounds, set 6 (AID 504897). In kind it is functional.
In general, IC90 refers to the point of the concentration-response curve where the effect stands at 90%. As for `Cc1[nH]c2ccccc2c1C(=O)COC(=O)c1ccc([N+](=O)[O-])s1`, the IC90 was > 67.8 µM (active).

Turning to `O=C(CSc1ccccn1)NC1CCCCC1`, the IC90 is > 100 µM (active).

Turning to `CCCc1cc(C(N)=S)ccn1`, the 90% effect concentration (IC90) is > 100 µM (active).

With `COC(=O)c1ccc(CNc2c(N3CCCC3)c(=O)c2=O)cc1`, the IC90 was > 100 µM (active).

As for `NC(=O)c1cnccn1`, the IC90 was > 100 µM (active).
